Each structure is given as a SMILES string. Inconclusive results are not listed. Entries that show only a call come without a potency. Activity calls are given as the source filed them. Calls follow the shape of the dose curve; as a rule, active = well fitted inhibition curve with a large enough effect; inconclusive = small, poorly fitted or top-dose-only effect; inactive = flat fitted curve, though single readings scatter.
Potency is read from the fitted curve at half-maximal effect.

Chain of Luciferin 4-monooxygenase (Photinus pyralis) (P08659 whole entry, looked up): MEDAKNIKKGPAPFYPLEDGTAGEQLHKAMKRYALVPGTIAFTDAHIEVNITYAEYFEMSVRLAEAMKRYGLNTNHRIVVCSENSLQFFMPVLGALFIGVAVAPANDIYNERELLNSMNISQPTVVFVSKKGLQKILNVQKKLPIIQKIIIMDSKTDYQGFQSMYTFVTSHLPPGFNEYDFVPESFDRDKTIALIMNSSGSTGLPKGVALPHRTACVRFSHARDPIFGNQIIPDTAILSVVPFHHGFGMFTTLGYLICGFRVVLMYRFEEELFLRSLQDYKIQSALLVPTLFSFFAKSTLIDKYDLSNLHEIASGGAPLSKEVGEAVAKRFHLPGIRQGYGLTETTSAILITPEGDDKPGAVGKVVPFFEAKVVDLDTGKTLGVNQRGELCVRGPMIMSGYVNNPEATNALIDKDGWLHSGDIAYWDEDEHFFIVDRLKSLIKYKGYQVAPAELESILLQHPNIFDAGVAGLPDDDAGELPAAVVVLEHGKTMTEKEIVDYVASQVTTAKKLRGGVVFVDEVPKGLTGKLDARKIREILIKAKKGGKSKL

The target of the assay is Luciferin 4-monooxygenase (Photinus pyralis) (UniProt P08659). The experiment in a line: Biochemical firefly luciferase enzyme assay for NPC (AID 624030). Also: nearly all actives have a fitted effect of over 70% in size. Conditions: purified P. pyralis luciferase, luminescence, 5 min; series mostly up to 58.6 µM. The source says:
Charcot-Marie-Tooth-Association [CMTA] National Center for Advancing Translational Sciences [NCATS] Charcot-Marie-Tooth (CMT) disease was first characterized by Jean-Martin Charcot and Pierre Marie in France and, independently, by Howard Henry Tooth in England in 1886. CMT is one of the most common inherited neurological diseases, affecting approximately 1 in 2,500 Americans. […] The most prevalent type of CMT is known as CMT1A and caused by a duplication of the PMP22 gene which leads to over-expression of this protein. PMP22 is a glycosylated intrinsic membrane protein accounting for 2-5% of the myelin protein content, and its over-expression results in demyelination and subsequently axonal loss. A pair of cellular transcription-based assays was developed in the S16 rat Schwann cell lines (Hai, M., et al., 2002) stably transfected with orthogonal reporters - firefly luciferase (Fluc) and beta-lactamase (beta-Lac) - whose expression is driven by an intronic regulatory element of the PMP22 gene (Jones, E.A., et al., 2011) to recapitulate endogenous expression of PMP22. A comprehensive library of approved drugs, the NCGC Pharmaceutical Collection (Huang, R., et al., 2011), was screened in the cross-validating platform of the orthogonal reporter assays to identify drug modulators inhibitory towards PMP22 expression. A set of counter-screens was devised to address non-specific activity of the library. An ATP-dependent CellTiter-Glo assay (developed by Promega Corp) was utilized to control cell viability. In addition, biochemical Fluc enzyme assay was performed to assess direct inhibition of the Fluc enzymatic activity. References Hai, M., Muja, N., DeVries, G.H., Quarles, R.H. and Patel, P.I. Comparative analysis of Schwann cell lines as model systems for myelin gene transcription studies. J Neurosci Res, 2002. 69(4): pp 497-508 Huang, R., Southall, N., Wang, Y., Yasgar A., Shinn P., Jadhav, A. , Nguyen, D.-T. and Austin, C.P., The NCGC pharmaceutical collection: a comprehensive resource of clinically approved drugs enabling repurposing and chemical genomics. Sci Transl Med, 2011. 3(80): p. 80ps16.
Compounds were transferred to the plates in 23nl, and one microliter/well luciferase enzyme-buffer solution (10 nM P. pyralis luciferase and 50 mM Tris Acetate final concentrations) was dispensed yielding a final reaction volume of […]. Luciferase luminescence was measured by a ViewLux plate reader within 5 minutes of enzyme-buffer addition. The % activity was determined by normalizing to the average readings of PTC124 (a positive control) relative to DMSO (0% Activity). The concentration-effect curves were then classified based on curve quality (r2), response magnitude and degree of measured activity.
`CN1CC(=O)N/C1=N/C(=O)Nc1cccc(Cl)c1`: the Potency result was “inactive”.
Turning to `CN(C)CCC(c1ccc(Cl)cc1)c1ccccn1` (stereo not given), the Potency entry is “inactive”.
To `[O-][n+]1ccccc1SSc1cccc[n+]1[O-]` belongs 2560 nM (active).
With `C=CCN1C(=O)C(CC(C)C)NC1=S` (stereo not given), the Potency entry is “inactive”.
As to `N=C(N)N`, the Potency result was “inactive”.
As for `C=CC(N)CCC(=O)O` (stereo not given), the Potency result was “inactive”.
To `Cc1cc(O)c2ccccc2c1O` belongs “inactive”; to `COc1cc2c3cc1Oc1cc(ccc1O)C[C@@H]1c4c(cc(OC)c(O)c4Oc4ccc(cc4)C[C@@H]3N(C)CC2)CC[N+]1(C)C`, “inactive”; to `COc1cc(CNC(=O)CCCC/C=C/C(C)C)ccc1O`, “inactive”.
As to `O=C(O)[C@H](CC(=O)N1C[C@H]2CCCC[C@H]2C1)Cc1ccccc1`, the Potency entry is “inactive”.
With `CCCCC[C@H](O)/C=C/[C@@H]1[C@@H](C/C=C\CCCC(=O)O)[C@@H](O)C[C@H]1O`, the Potency entry was “inactive”.
Regarding `O=c1[nH]c2ccccc2n1CCCN1CCN(C(c2ccccc2)c2ccccc2)CC1`, the Potency result is “inactive”.
With `CC1OC1P(=O)(O)O` (stereo not given), the Potency result is “inactive”.
As for `O=C(O)COc1ccc(C(=O)c2cccs2)c(Cl)c1Cl`, the Potency entry is “inactive”.
Consider `O=c1cc(-c2ccccc2)oc2ccccc12`, for which the Potency was 20900 nM (active).
Turning to `NCCO`, the Potency entry is “inactive”.
On to `O=C(O)/C=C/C(O)c1ccc(Cl)cc1` (stereo not given), for which the Potency result was “inactive”.
As to `NC(=O)C(c1ccccc1)(c1ccccc1)[C@@H]1CCN(CCc2ccc3c(c2)CCO3)C1`, the Potency result was “inactive”.
In the case of `C[S+](CC[C@H](N)C(=O)O)C[C@H]1O[C@@H](n2cnc3c(N)ncnc32)[C@H](O)[C@@H]1O` (stereo not given in full), the Potency result is “inactive”.
For the compound `Cc1ccccc1CNc1ncnc2c1ncn2C1OC(CO)C(O)C1O` (stereo not given), the Potency result was “inactive”.
To `CCOC(=O)c1ccccc1O` belongs “inactive”.
In the case of `Cc1[nH]cnc1CN1CCc2c(c3ccccc3n2C)C1=O`, the Potency result is “inactive”.
Take `CCCC(=O)OC[C@@H](OC(=O)CCC)[C@@H](OC(=O)CCC)[C@H](Cn1c2nc(=O)[nH]c(=O)c-2nc2cc(C)c(C)cc21)OC(=O)CCC`: the Potency result is “inactive”.
The result for `Cc1c(N)c(=O)n(-c2ccccc2)n1C` reads “inactive”; that for `CO[C@@]1(NC(=O)Cc2cccs2)C(=O)N2C(C(=O)O)=C(COC(N)=O)CS[C@@H]21`, “inactive”.
Turning to `Nc1ccc([N+](=O)[O-])cc1O`, the Potency result is “inactive”.
For `CCCOC(=O)c1ccc(O)cc1`, the Potency result was “inactive”.
In the case of `O=C1CN(/N=C/c2ccc([N+](=O)[O-])o2)C(=O)N1`, the Potency result was “inactive”.
The result for `N.N.O=C(O)C1(C(=O)O)CCC1.[Pt]` reads “inactive”.
Regarding `N=C1N=C(N)c2cc3ccccc3cc21`, the Potency result is “inactive”.
The result for `CC(C)Cc1ccc([C@H](C)C(=O)O)cc1` reads “inactive”; that for `CCCCCCOc1ccccc1C(N)=O`, “inactive”.
Regarding `O=C(O)[C@H](O)[C@@H](O)[C@H](O)[C@H](O)CO`, the Potency result is “inactive”.
As for `CC(N)C(=O)OC(C)(C)Cc1ccc(Cl)cc1` (stereo not given), the Potency result is “inactive”.
As for `CCCCCCCCCCCCCCCCCC(=O)O`, the Potency entry was “inactive”.
To `Cc1ccc(O)c(-n2nc3ccccc3n2)c1` belongs 2870 nM (active); to `c1ccc2sc(SSc3nc4ccccc4s3)nc2c1`, “inactive”; to `COC(=O)C1=C(C)NC(C)=C(C(=O)OCC(C)=O)C1c1ccccc1[N+](=O)[O-]` (stereo not given), “inactive”.
The result for `CC(=O)c1ccc(OCC(=O)N2CCCCC2)cc1` reads “inactive”.
As to `Nc1cc(-c2ccncc2)c[nH]c1=O`, the Potency entry is “inactive”.

Values taken from PubChem BioAssay (NCATS).
